Data on eleven compounds can be found in PubChem BioAssay (NCI).

Each structure is given as a SMILES string. “And” between values parts separate entries of the source, which are not always exact repeats. Equal values may be shown once. About 83,000 compounds went through this panel and 20% of them were active in at least one assay; those are over-represented in the sample as a whole.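 Single-concentration screen, 48 h exposure, 96-well plates. Endpoint: percent growth. Below 10 = active.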 The source made the active and inactive calls.

Some test systems named below: SR leukemia; RPMI-8226 leukemia; OVCAR-8 ovarian; OVCAR-5 ovarian; OVCAR-4 ovarian; SK-OV-3 ovarian; IGROV1 ovarian; OVCAR-3 ovarian; HS 578T breast; NCI/ADR-RES ovarian.
Common to all, as to experiment: NCI-60 one-dose screen, 48 h (100 = growth as untreated, 0 = no growth, -100 = all killed)
Holding throughout (conditions): 10 µM unless noted

For `COc1ccc(-c2cc(-c3cccc(Cl)c3)c(C#N)c(=O)[nH]2)c(OC)c1`, the growth is 111% (inactive) in the assay on SR leukemia; 68.3% (inactive) with RPMI-8226 leukemia; 94.4% (inactive) in the assay on OVCAR-8 ovarian; 99.1% (inactive) with OVCAR-5 ovarian; 91.8% (inactive) in the assay on OVCAR-4 ovarian; 114% (inactive) in the assay with SK-OV-3 ovarian. Further, the growth with IGROV1 ovarian was 92.1% (inactive); in the assay with OVCAR-3 ovarian, 90.5% (inactive); with HS 578T breast, 74.4% (inactive); with NCI/ADR-RES ovarian, 90.9% (inactive).

As for `C[C@@H]1CC[C@@H]2[C@@H]1[C@H](OC(=O)/C=C/c1ccccc1)[C@]1(c3ccccc3)C[C@@H](NC(=O)CO)[C@@]2(C)O1`, the growth in the assay with SR leukemia was 90.4% (inactive); in the assay with RPMI-8226 leukemia it was 92.2% (inactive); in the assay with OVCAR-8 ovarian, 93.9% (inactive); with OVCAR-5 ovarian it was 98.5% (inactive); in the assay on OVCAR-4 ovarian, 97.2% (inactive); with SK-OV-3 ovarian, 90.4% (inactive). Moreover, the growth in the assay with IGROV1 ovarian is 102% (inactive); in the assay on OVCAR-3 ovarian it was 108% (inactive); in the assay with HS 578T breast, 92% (inactive); with NCI/ADR-RES ovarian, 93% (inactive).

On to `N=C(N)c1ccc(-c2ccc(-c3ccc(F)cc3)s2)nc1`, for which the growth in the assay with SR leukemia was 3.85% (active); in the assay on RPMI-8226 leukemia, 5.51% (active); with OVCAR-8 ovarian, 68.9% (inactive); in the assay with OVCAR-5 ovarian, 77.6% (inactive); in the assay with OVCAR-4 ovarian it was 79.7% (inactive); in the assay with SK-OV-3 ovarian it was 86.3% (inactive). The growth was 65.7% (inactive) with IGROV1 ovarian, 76.9% (inactive) in the assay with OVCAR-3 ovarian, 84.2% (inactive) in the assay on HS 578T breast and 93.5% (inactive) in the assay on NCI/ADR-RES ovarian.

`CONC1=Nc2cc(NC(N)=NCc3ccccc3)c(N(C)C3CCCCC3)cc2OC1`: the growth in the assay on SR leukemia is -12.1% (active); in the assay with RPMI-8226 leukemia, 38.5% (inactive); in the assay with OVCAR-8 ovarian, 83.9% (inactive); in the assay on OVCAR-5 ovarian it was 65.5% (inactive); with OVCAR-4 ovarian it was 73.8% (inactive); in the assay with SK-OV-3 ovarian, 83.5% (inactive). The growth in the assay on IGROV1 ovarian is 59.6% (inactive); in the assay on OVCAR-3 ovarian it was 77.4% (inactive); in the assay on HS 578T breast, 71.4% (inactive); in the assay on NCI/ADR-RES ovarian, 99.8% (inactive).

For `CC[C@]1(O)CC2CN(CCc3c([nH]c4ccccc34)C(C(=O)OC)(c3cc4c(cc3OC)N(C=O)[C@H]3[C@@](O)(C(=O)OC)[C@H](OC(C)=O)[C@]5(CC)[C@@H]6C[C@@H]6CN6CC[C@]43[C@@H]65)C2)C1` (stereo not given in full), the growth in the assay with SR leukemia was 12.7% (inactive); in the assay with RPMI-8226 leukemia, 23.4% (inactive); in the assay with OVCAR-8 ovarian, 10.3% (inactive); in the assay on OVCAR-5 ovarian it was 29.6% (inactive); with OVCAR-4 ovarian it was 45.5% (inactive); in the assay on SK-OV-3 ovarian, -17.7% (active). For the same compound, the growth in the assay on IGROV1 ovarian was 8.34% (active); in the assay on OVCAR-3 ovarian it was -53.6% (active); with HS 578T breast, -2.32% (active); in the assay on NCI/ADR-RES ovarian it was -6.57% (active).

As for `C#Cc1cc(C(=O)Nc2ccc(CN3CCN(C)CC3)c(C(F)(F)F)c2)ccc1C`, the growth was 58.7% (inactive) in the assay with SR leukemia; 59.5% (inactive) in the assay on RPMI-8226 leukemia; 77.4% (inactive) with OVCAR-8 ovarian; 74.6% (inactive) in the assay with OVCAR-5 ovarian; 72.3% (inactive) in the assay with OVCAR-4 ovarian; 93.2% (inactive) with SK-OV-3 ovarian. In addition, the growth in the assay with IGROV1 ovarian was 75.7% (inactive); in the assay with OVCAR-3 ovarian it was 86.4% (inactive); with HS 578T breast, 64.7% (inactive); with NCI/ADR-RES ovarian it was 82.2% (inactive).

Turning to `COc1ccc(-c2nnc3n(C)c(=O)c4ccccc4n23)cc1O`, the growth with SR leukemia was 21.4% (inactive); with RPMI-8226 leukemia, 15.9% (inactive); in the assay on OVCAR-8 ovarian, 25.2% (inactive); with OVCAR-5 ovarian it was 66% (inactive); in the assay on OVCAR-4 ovarian, 53.6% (inactive); in the assay on SK-OV-3 ovarian, 14.9% (inactive). Further, the growth was 55.7% (inactive) in the assay on IGROV1 ovarian, 0.325% (active) with OVCAR-3 ovarian, 29.5% (inactive) in the assay with HS 578T breast and 15.5% (inactive) in the assay on NCI/ADR-RES ovarian.

Consider `Cc1ccc(NC(=O)N/C(N)=N/c2nc(=O)c3ccccc3s2)cc1`, for which the growth in the assay with SR leukemia was 88.1% (inactive); in the assay with RPMI-8226 leukemia it was 101% (inactive); in the assay on OVCAR-8 ovarian it was 101% (inactive); with OVCAR-5 ovarian it was 102% (inactive); with OVCAR-4 ovarian, 99.8% (inactive); in the assay on SK-OV-3 ovarian, 94.5% (inactive). The growth is 91.9% (inactive) with IGROV1 ovarian, 100% (inactive) with OVCAR-3 ovarian, 82.9% (inactive) in the assay with HS 578T breast and 110% (inactive) with NCI/ADR-RES ovarian.

As for `CCCCCCCCCCCCCCCCCCOc1cccc(CC(=O)OCC[N+](CC)(CC)CC)c1`, the growth in the assay on SR leukemia was 53% (inactive); with RPMI-8226 leukemia, 35.4% (inactive); with OVCAR-8 ovarian it was 41.4% (inactive); in the assay on OVCAR-5 ovarian, 71.3% (inactive); in the assay with OVCAR-4 ovarian, 27.6% (inactive); with SK-OV-3 ovarian, 103% (inactive). In addition, the growth is 37.1% (inactive) in the assay with IGROV1 ovarian, 77.7% (inactive) with OVCAR-3 ovarian, 60.8% (inactive) with HS 578T breast and 103% (inactive) with NCI/ADR-RES ovarian.

As to `O=C(/C=C/c1ccccc1)c1cccs1`, the growth is 94.9% (inactive) and 24.1% (inactive) with SR leukemia; 49.3% (inactive) and 6.44% (active) in the assay with RPMI-8226 leukemia; 97.5% (inactive) and 94% (inactive) in the assay with OVCAR-8 ovarian; 93.2% (inactive) and 108% (inactive) in the assay with OVCAR-5 ovarian; 97.7% (inactive) and 87.3% (inactive) with OVCAR-4 ovarian; 104% (inactive) and 112% (inactive) in the assay with SK-OV-3 ovarian. Further, the growth is 104% (inactive) and 116% (inactive) in the assay with IGROV1 ovarian; 97% (inactive) and 117% (inactive) with OVCAR-3 ovarian; 100% (inactive) with HS 578T breast; 99.5% (inactive) and 100% (inactive) with NCI/ADR-RES ovarian.

With `CCC(=O)Oc1cc(Cl)c(Cl)cc1Cl`, the growth with SR leukemia is 101% (inactive); in the assay with RPMI-8226 leukemia it was 102% (inactive); with OVCAR-8 ovarian, 96.9% (inactive); with OVCAR-5 ovarian it was 90.2% (inactive); in the assay with OVCAR-4 ovarian it was 101% (inactive); in the assay with SK-OV-3 ovarian it was 107% (inactive). The growth in the assay with IGROV1 ovarian was 108% (inactive); in the assay on OVCAR-3 ovarian, 113% (inactive); with HS 578T breast, 97.4% (inactive); in the assay with NCI/ADR-RES ovarian, 108% (inactive).
